This is an account of results in PubChem BioAssay AID1910 (Broad Institute, 2009).

In all, about 300,000 compounds went through this assay and about 950 (0.32%) were called active.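 How the source made its calls: active means mean activation of at least 10% of the iron chelator positive control signal, with at least half of replicates also reaching 10%; inconclusive means mean and replicate majority disagree about reaching 10%; inactive means mean and most replicates under 10%.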 The entries come from a sample that favours actives as a whole.

This experiment in a line: hypoxia response element reporter activation – cell-based, U2OS HRE-luciferase, luminescence, primary screen (AID 1910). The note with it: active compounds read high, screened at 7.5 µM (by protocol), normalized: DMSO 0%, desferrioxamine 100%.
`CC(=O)c1nn(-c2ccc(C)cc2)cc1C(=O)c1cccc(Br)c1`: the activation was -0.49% (inactive).
`COc1ccc(C#Cc2c(-c3ccc(OC)cc3)oc3ccc(-c4ccc5c(c4)OCO5)cc23)cc1`: the activation is 2.6% (inactive).
Then `C=CCNC(=O)/C=C/c1ccc(C(C)C)cc1`, with 2.38% (inactive); and `Cn1cnc2c1c(=O)n(Cc1ccccc1C#N)c(=O)n2C`, with -28% (inactive).
Then `COc1ccc(-c2cc(C(F)(F)F)nc(S(C)(=O)=O)n2)cc1OC`, with 18.9% (active); and `Cc1ccc(S(=O)(=O)N2CCN(C(=O)c3ccccc3-c3nc4ccccc4s3)CC2)c(C)c1`, with -37.1% (inactive).
Then `CCCCn1c(N)c(N(CC(C)C)C(=O)C2CSC3(C)CCC(=O)N23)c(=O)[nH]c1=O` (configuration not stated), with 0.199% (inactive); and `O=C(CSc1ccc(/C=N/NC(=O)c2cccc(F)c2)o1)Nc1ccccc1`, with 0.0126% (inactive); and `c1ccc(-c2nc(NCc3ccco3)c3ccccc3n2)cc1`, with 0.461% (inactive).
Take `CC(NC(=O)c1cc(-c2ccccc2)on1)c1ccccc1` (configuration not stated): the activation is 0.0998% (inactive).
Then `O=C(N/N=C/c1ccccc1O)/C(=C/c1ccccc1)CCO`, with 31.1% (active); and `O=C1CCCN2N=C(SCC(=O)Nc3ccc(Br)cc3)SC2=N1`, with 20.5% (active); and `CC1CN(C(=O)COC(=O)c2cccc(NS(=O)(=O)c3ccccc3)c2)CC(C)O1` (configuration not stated), with -0.538% (inactive).
`CCOc1ccccc1NS(=O)(=O)c1cc2c3c(c1)C(C)C(=O)N3CCC2` (configuration not stated): the activation is -0.238% (inactive).
For `C/C(=N\NC(=O)c1ccccc1F)c1ccccn1` the value was 1.74% (inactive); for `CN1CCN(c2ncc3c(n2)CC(c2ccccc2F)CC3=O)CC1` (configuration not stated), -0.449% (inactive).
For `O=C(Cc1ccccc1)n1nc(-c2ccccc2)nc1NCc1ccco1` the value was 1.38% (inactive).
For `O=C(Nc1ccc(N2CCCC2=O)cc1)c1cncc(Br)c1` the value was 1.53% (inactive); for `O=C(Nc1ncccc1O)c1ccc(C(=O)c2ccccc2)cc1`, 14.2% (active).
Take `COc1cc(-c2nnc(NC(=O)C3=COCCO3)o2)cc(OC)c1OC`: the activation was -0.75% (inactive).
For `CC(=O)NCCC(=O)Nc1cc(S(=O)(=O)N2CCOCC2)ccc1N1CCOCC1` the value was 158% (active).
For the compound `CC(=O)N1CCN(CCN=CC2=C(O)CC(C)(C)CC2=O)CC1`, the activation is -0.482% (inactive).
For `CCNC(=S)N1CCN(CCN=CC2=C(O)CC(C)(C)CC2=O)CC1` the value was -0.656% (inactive); for `N#CC1(NC(=O)COC(=O)Cc2n[nH]c(=O)c3ccccc23)CCCCC1`, 1.1% (inactive).
For `CC(=O)Nc1ccc(Nc2c3ccccc3nc3ccccc23)cc1` the value was 7.58% (inactive).
With `Oc1c(CN2CCN(c3ccc(F)cc3)CC2)cc(Cl)c2cccnc12`, the activation was 57.7% (active).
Then `COc1cc(OC)c(OC)cc1CN1CCN(C(=O)c2cccc3ccccc23)CC1`, with -7.26% (inactive); and `CC(=O)c1ccc(NC(=O)C2CCCN2S(=O)(=O)c2cccs2)cc1` (configuration not stated), with -0.0783% (inactive).
Then `O=C(NCCCN1CCOCC1)c1cc(-c2ccccc2F)no1`, with 10.1% (active).
In the case of `O=C(NCCCN1CCOCC1)c1cc(-c2ccc(Cl)cc2)on1`, the activation was -0.141% (inactive).
Then `COc1cccc(NC(=O)CSc2nccn(-c3ccc4c(c3)OCCO4)c2=O)c1`, with 0.704% (inactive); and `COc1ccc(NC(=O)CCCC(=O)c2ccccc2)cc1`, with 0.37% (inactive).
